We go through 10 compounds from PubChem BioAssay (NCI).

Some test systems named below: NCI-H23 lung; NCI-H226 lung; NCI-H322M lung; HOP-62 NSCLC; NCI-H460 lung; HOP-92 NSCLC; NCI-H522 lung; A549/ATCC NSCLC; 786-0 renal; COLO 205 colon.
What all share (test): NCI-60 one-dose screen, 48 h (100 = growth as untreated, 0 = no growth, -100 = all killed)
Conditions in all cases: 10 µM unless noted

The panel holds about 83,000 compounds, 20% with a hit somewhere; the sample as a whole holds those more often.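 Values shown are percent growth following 48 h exposure of cells in 96-well plates to a single concentration of compound; below 10 was considered active.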 A number with no mark means an inactive call. Calls of active or inactive are those of the source.

`CCN1CCN(c2nc(C)cc(NCc3cc(Nc4ccnc5cc(Cl)ccc45)ccc3F)n2)CC1`: the growth in the assay with NCI-H23 lung is 46.5%; in the assay with NCI-H226 lung, 69.1%; in the assay with NCI-H322M lung it was 50.5%; with HOP-62 NSCLC, 12%; in the assay on NCI-H460 lung, -12.6% (active); in the assay with HOP-92 NSCLC, 36%. Further, the growth in the assay on NCI-H522 lung was -14.8% (active); with A549/ATCC NSCLC, 28%; in the assay with 786-0 renal, -51.2% (active); in the assay with COLO 205 colon it was -56.4% (active).

Turning to `Nc1cc2c3c(cccc3c1)C(=O)N(CCN1CCCC1)C2=O`, the growth with NCI-H23 lung is 39.5%; in the assay with NCI-H226 lung, -7.42% (active); with NCI-H322M lung, 54.5%; in the assay on HOP-62 NSCLC it was 44.4%; with NCI-H460 lung, 2.15% (active); in the assay on HOP-92 NSCLC it was 27.5%. The growth in the assay with NCI-H522 lung is 29.3%; in the assay with A549/ATCC NSCLC, 14.8%; with 786-0 renal, 46.4%; in the assay on COLO 205 colon, 14%.

`CCN(CC)c1ccc2nc3c4ccccc4c(=NC(=O)c4ccccc4-c4c5ccc(N(CC)CC)cc5[o+]c5cc(N(CC)CC)ccc45)cc-3oc2c1`: the growth in the assay with NCI-H23 lung was 10.9%; in the assay with NCI-H226 lung, 76.5%; with NCI-H322M lung, 11.6%; in the assay with HOP-62 NSCLC, 17.4%; with NCI-H460 lung it was -54.1% (active); with HOP-92 NSCLC, 1.45% (active). The growth was -5.73% (active) in the assay on NCI-H522 lung, 14.5% in the assay on A549/ATCC NSCLC, -28.3% (active) in the assay with 786-0 renal and -80.1% (active) in the assay on COLO 205 colon.

Take `C[C@H]1[C@H]2[C@H]3CC[C@@H]4[C@@]5(C)C/C(=C/c6cccnc6)C(=O)C(C)(C)[C@@H]5CC[C@@]4(C)[C@]3(C)CC[C@]23CO[C@]1(C)[C@@H](C(=O)/C=C\c1cccnc1)C3`: the growth in the assay on NCI-H23 lung is -48.7% (active); with NCI-H226 lung, -13.5% (active); in the assay on NCI-H322M lung, 46.4%; in the assay with HOP-62 NSCLC, -13.6% (active); in the assay on NCI-H460 lung it was -45.3% (active); in the assay with HOP-92 NSCLC it was -20% (active). The growth with NCI-H522 lung is -34.4% (active); with A549/ATCC NSCLC, -24.6% (active); in the assay on 786-0 renal it was -39% (active); with COLO 205 colon, -56.8% (active).

Turning to `O=C(/C=C/c1c(Cl)nc2sccn12)c1nccs1`, the growth in the assay with NCI-H23 lung is 94.2%; in the assay with NCI-H226 lung, 83.4%; in the assay with NCI-H322M lung, 104%; in the assay with HOP-62 NSCLC it was 88.2%; with NCI-H460 lung, 92.7%; in the assay on HOP-92 NSCLC, 63.8%. In addition, the growth in the assay with NCI-H522 lung is 72.4%; with A549/ATCC NSCLC it was 88%; in the assay with 786-0 renal, 102%; in the assay with COLO 205 colon, 104%.

As for `COCCc1ccc(OCC(O)CNC(C)C)cc1` (stereo not given), the growth in the assay with NCI-H23 lung was 98.5%; in the assay with NCI-H226 lung, 109%; in the assay with NCI-H322M lung, 99.2%; in the assay on HOP-62 NSCLC, 101%; in the assay with NCI-H460 lung it was 107%; with HOP-92 NSCLC, 73.1%. For the same compound, the growth with NCI-H522 lung is 93.3%; in the assay on A549/ATCC NSCLC, 104%; in the assay with 786-0 renal, 97.8%; with COLO 205 colon it was 106%.

Regarding `C=C1C(=O)O[C@H]2[C@H]1CC/C(CNC(=O)/C=C/c1ccc(Cl)cc1Cl)=C\CC[C@@]1(C)O[C@@H]21`, the growth in the assay with NCI-H23 lung is -61.2% (active); in the assay with NCI-H226 lung it was 64.2%; with NCI-H322M lung, 73.9%; in the assay on HOP-62 NSCLC, 17.2%; in the assay on NCI-H460 lung it was 2.98% (active); with HOP-92 NSCLC it was -50.8% (active). Moreover, the growth is -84.2% (active) in the assay with NCI-H522 lung, 20.9% with A549/ATCC NSCLC, -77.1% (active) with 786-0 renal and -65.5% (active) with COLO 205 colon.

For the compound `O=c1cc(-c2ccc(Cl)cc2)[nH]c2ccccc12`, the growth in the assay with NCI-H23 lung is 83.2%; in the assay with NCI-H226 lung it was 87%; in the assay with NCI-H322M lung, 92.3%; in the assay on HOP-62 NSCLC, 79.3%; in the assay on NCI-H460 lung it was 90.8%; in the assay on HOP-92 NSCLC, 73.3%. The growth in the assay with NCI-H522 lung is 80.9%; in the assay on A549/ATCC NSCLC, 91.2%; in the assay with 786-0 renal, 82.4%; in the assay with COLO 205 colon, 99.7%.

On to `COc1cccc(-c2nc3sccn3c2-c2ccnc(NCCNS(=O)(=O)c3cccc(F)c3)c2)c1`, for which the growth in the assay on NCI-H23 lung was 33.7%; in the assay on NCI-H226 lung, 22.9%; in the assay with NCI-H322M lung, 73.2%; in the assay on HOP-62 NSCLC it was 55.3%; in the assay on NCI-H460 lung it was 28.8%; in the assay with HOP-92 NSCLC, 18.3%. Further, the growth in the assay with NCI-H522 lung is 40.9%; in the assay with A549/ATCC NSCLC, 27.2%; with 786-0 renal, 48.1%; in the assay on COLO 205 colon, 25.8%.

Regarding `COc1cc(C(=O)/C=C/c2c(C(F)(F)F)nc3sccn23)cc(OC)c1OC`, the growth with NCI-H23 lung was 1.76% (active); in the assay with NCI-H226 lung, 29.1%; with NCI-H322M lung it was 13.8%; with HOP-62 NSCLC it was 4.69% (active); in the assay on NCI-H460 lung, -72.1% (active); with HOP-92 NSCLC, 40.1%. The growth was -63.1% (active) in the assay on NCI-H522 lung, 11.3% with A549/ATCC NSCLC, 3.07% (active) in the assay with 786-0 renal and -76.7% (active) in the assay on COLO 205 colon.
